From PubChem BioAssay (NCATS)
A number with no mark means an inactive call. Results filed as inconclusive are left out. Entries that show only a call come without a potency. Active and inactive are the calls of the source. Calls come from the whole dose curve; as a rule, active = well fitted curve in the direction sought with a large enough effect; inconclusive = small, poorly fitted or top-dose-only effect, or another doubt; inactive = no such curve, though single readings can be large; an effect the other way counts as inactive or inconclusive.

What was measured:
[1] = tested on: Zika virus NS2B-NS3 protease (linked construct); assay: Primary screen NINDS Rhodamine qHTS for Zika virus inhibitors (AID 1347160); note: nearly all actives have a fitted effect of over 55% in size; note: potency is the fitted concentration of half-maximal effect
How it was run: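 Kinetic fluorescence (Ex 480 nm, Em 540 nm) over 15 min with 1.5 microM Rhodamine110 peptide and 25 nM linked protease.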

[2] = tested on: Zika virus NS2B-NS3 protease (linked); assay: 384 well plate NINDS AMC confirmatory qHTS for Zika virus inhibitors (AID 1347163); note: potency is the fitted concentration of half-maximal effect; nearly all actives have a fitted effect of over 50% in size
How it was run: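 Linked protease 5/30/60 nM final; cpds up to 1 mM final, ~15 min preinc. Substrate Ac-VKTGKR-AMC 30 microM final. RT, dark, 25 min; FI ex 355/em 460; normalized to no-enzyme/no-inhibitor ctrls.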

[3] = tested on: Zika virus NS2B-NS3 protease (linked construct); assay: 384 well plate NINDS Rhodamine confirmatory qHTS for Zika virus inhibitors (AID 1347164);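 note: fluorescence from protease cleavage of Ac-LKRR-rhodamine 110 substrate; top concentration of the series differs between compounds; nearly all actives have a fitted effect of over 65% in size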
How it was run: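 Linked NS2B-NS3 protease (final 5, 30 or 60 nM) preincubated ~15 minutes with compounds, then 10 microM Ac-LKRR-Rhodamine 110 added. Fluorescence (485/538 nm) read after 25 minutes at room temperature, normalized to no-enzyme and no-inhibitor controls.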

[4] = biological target: Lysine-specific demethylase 5B (Homo sapiens) (UniProt Q9UGL1); assay: Optimization screen for KDM5B Histone Demethylases FDH coupled qHTS against the LOPAC library (AID 1347166)
How it was run: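 KDM5BDeltaAP (200nM final) preincubated 10 min with compound, then 12.5uM H3K4Me3, 25uM a-ketoglutarate, ascorbate, Fe(II), NAD+ and FDH added; 50mM HEPES pH 7.5, 0.01% Tween-20. NADH fluorescence (340/450 nm) change over 30 min, room temperature.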

[5] = Vero cells viability qHTS for Zika virus inhibitors (AID 1347167)
How it was run: (§1)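 Compounds were tested in concentration series on cells grown in DMEM containing 4% FBS. After 24 to 48 hours, cellular ATP was measured by luminescence with CellTiter Glo.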

[6] = HepG2 cells viability qHTS for Zika virus inhibitors (AID 1347168)
How it was run: as §1

[7] = qHTS to identify inhibitors of the type 1 interferon - major histocompatibility complex class I in skeletal muscle: primary screen against the NCATS LOPAC collection (AID 1347405);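 note: lytic HiBiT luminescence reporting HLA-B protein level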
How it was run: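 Cells: C25cl48 human myoblasts, HiBiT-tagged HLA-B*08:01, stimulated with IFN-beta 4.0 ng/ml. Compounds are titrated 1:4.3 over 7 points from 46 uM final and incubated 24 hrs; endogenous MHC class I is quantified by HiBiT lytic luminescence.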

[8] = qHTS for inhibitors of adenylyl cyclases using a fission yeast platform: a pilot screen against the NCATS LOPAC library (AID 1347410)
How it was run: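 S. pombe CHP2027 (AC9-GNAS-PDE4D2) carrying PKA-repressed fbp1-GFP, incubated 18 h at 30C in EMM with LOPAC compounds at up to 57 uM. GFP gain-of-signal read by laser scanning cytometry; DMSO negative control.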

[9] = qHTS to identify inhibitors of the type 1 interferon - major histocompatibility complex class I in skeletal muscle: primary screen against the NCATS Mechanism Interrogation Plate v5.0 (MIPE) Libary (AID 1347411); note: nearly all actives have a fitted effect of over 65% in size; note: potency is the fitted concentration of half-maximal effect
How it was run: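 Cells were genome-edited human myoblasts carrying a HiBit tag on endogenous HLA-B. They were treated with IFN-beta (4.0 ng/ml) and titrated compounds (top 46 uM) for 24 hrs before lytic HiBiT detection.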

[10] = Validation qHTS assay for inhibitors of Activation Induced Cytidine Deaminase (AID): UDG Counterscreen signal (AID 1347427)
How it was run: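 Counterscreen read of UDG activity (2 U/mL, 4/3x) in the FRET deamination format with AID (1 uM, 4/3x), DJC20/DJC23 substrates (250 nM, 4x), 4 h at room temperature. NaOH stop, fluorescence at 560 ex/665 em.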

[11] = biological target: Single-stranded DNA cytosine deaminase (Homo sapiens) (UniProt Q9GZX7); assay: Validation qHTS assay for inhibitors of Activation Induced Cytidine Deaminase (AID): AID signal (AID 1347429); note: potency is the fitted concentration of half-maximal effect
How it was run: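 In this coupled qHTS, AID deaminates a FRET-labelled ssDNA substrate in the presence of UDG over 4 hr at room temperature. Compounds span up to 114 uM final.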

[12] = Primary qHTS for inhibitors of La Crosse Virus (LACV) - induced cell death in SH-SY5Y cells (AID 1508616);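 note: top concentration of the series differs between compounds; higher means more rescue of cells from virus-induced death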
How it was run: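 Readout was luminescence from ATPLite 1step added after a 6-day LACV infection (0.01 MOI) of SH-SY5Y cells that had received pin-transferred compound 24 hr after seeding.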

[13] = tested on: Zika virus NS2B-NS3 protease (unlinked complex); assay: Primary screen GU Rhodamine qHTS for Zika virus inhibitors: Unlinked NS2B-NS3 protease assay (AID 1347159); note: nearly all actives have a fitted effect of over 60% in size; note: potency is the fitted concentration of half-maximal effect
How it was run: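 A qHTS format was used, with compound concentrations ranging up to 114 microM. Each compound was preincubated with 25 nM NS2B-NS3 protease, and the substrate was then added at 1.5 microM. Curves were fitted with a 4-parameter Hill model.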

[14] = qHTS to identify inhibitors of the type 1 interferon - major histocompatibility complex class I in skeletal muscle: primary screen against the NCATS Pharmaceutical Collection (AID 1347407);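 note: luminescence of HiBiT knocked into endogenous HLA-B as interferon-induced MHC class I level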
How it was run: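 Immortalized human myoblasts (C25cl48) with HiBiT knocked into endogenous HLA-B*08:01 were stimulated with 4.0 ng/ml IFN-beta and treated with compounds ([…] top 46 uM) for 24 hrs at 37 C. HiBiT lytic luminescence read.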

[15] = biological target: Protein phosphatase 1D (Homo sapiens) (UniProt O15297); assay: RapidFire Mass Spectrometry qHTS Assay for Modulators of WT P53-Induced Phosphatase 1 (WIP1) (AID 1347424);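 note: amount of dephosphorylated VEPPL-S-QETFS peptide product formed by WIP1; series mostly up to about 63 µM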
How it was run: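 10 nM WIP1 + cpd, 1 h RT; + 2 uM VEPPL-pS-QETFS, 5 min RT; stop 0.5% formic acid; labelled product standard 1 uM; RapidFire MS. Buffer 50 mM Tris pH 7.5, 30 mM MgCl2, 1 mM TCEP.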

[16] = biological target: Protein phosphatase 1D (Homo sapiens) (UniProt O15297); assay: Rhodamine-PBP qHTS Assay for Modulators of WT P53-Induced Phosphatase 1 (WIP1) (AID 1347425)
How it was run: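 5 nM WIP1 + 10 uM Rh-PBP, 50 mM Tris pH 7.5, 30 mM MgCl2, 1 mM TCEP, 0.1 mM EGTA, BSA; cpds pinned, 1 hr RT; + 10 uM phosphopeptide; fluorescence 1-min reads x 11 min; delta = f1 - f0.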

[17] = biological target: Calcium and integrin-binding protein 1 (Homo sapiens) (UniProt Q99828); assay: Validation qHTS for Identification of Calcium Integrin Binding protein 1 (CIB1) Competitor (AID 1508618)
How it was run: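 Displacement of FITC-alphaIIb peptide (100 nM) from CIB1-GST (1 uM) is monitored by polarization in quantitative HTS format; buffer carries 5 mM CaCl2 and 125 mM NaCl at pH 7.4, incubations are at room temperature.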

[18] = Confirmatory screen NINDS Rhodamine qHTS for Zika virus inhibitors (AID 1347161); note: potency is the fitted concentration of half-maximal effect; nearly all actives have a fitted effect of over 60% in size
How it was run: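 Aprotinin served as in-plate control. Conditions: 25 nM linked NS2B-NS3, pH 8.0 Tris buffer, titrated compounds, 15 min preincubation and 15 min reaction with 1.5 microM Rhod110 substrate at room temperature.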

[19] = Tertiary RLuc qRT-PCR qHTS assay for Zika virus inhibitors (AID 1347169); note: top concentration of the series differs between compounds; nearly all actives have a fitted effect of over 55% in size
How it was run: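 Vero cells (1,000/well) infected with recombinant ZIKV-RLuc (Cambodian) at MOI 1-2 after compound addition, 48-72 hrs at 37 degrees C. Live-cell Renilla luciferase substrate added; luminescence read after 1-1.5 hrs.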

Protein phosphatase 1D (Homo sapiens), sequence (O15297 whole entry, looked up): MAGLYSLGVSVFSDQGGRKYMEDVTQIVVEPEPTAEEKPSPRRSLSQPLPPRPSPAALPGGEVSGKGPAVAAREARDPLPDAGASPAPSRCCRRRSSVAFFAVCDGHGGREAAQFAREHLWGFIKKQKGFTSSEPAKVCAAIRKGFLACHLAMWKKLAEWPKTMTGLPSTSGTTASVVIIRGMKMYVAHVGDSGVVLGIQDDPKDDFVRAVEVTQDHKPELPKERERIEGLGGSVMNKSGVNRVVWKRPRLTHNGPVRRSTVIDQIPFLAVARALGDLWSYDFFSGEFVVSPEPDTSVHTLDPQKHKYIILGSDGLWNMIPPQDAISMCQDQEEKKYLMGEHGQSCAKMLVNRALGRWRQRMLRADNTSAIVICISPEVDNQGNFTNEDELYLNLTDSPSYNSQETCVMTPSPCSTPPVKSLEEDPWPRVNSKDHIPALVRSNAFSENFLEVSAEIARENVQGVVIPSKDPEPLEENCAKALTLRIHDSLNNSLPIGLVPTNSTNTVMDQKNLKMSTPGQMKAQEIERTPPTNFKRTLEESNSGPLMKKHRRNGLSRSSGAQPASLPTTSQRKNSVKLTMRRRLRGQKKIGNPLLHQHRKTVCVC
Single-stranded DNA cytosine deaminase (Homo sapiens), sequence (Q9GZX7 whole entry, looked up): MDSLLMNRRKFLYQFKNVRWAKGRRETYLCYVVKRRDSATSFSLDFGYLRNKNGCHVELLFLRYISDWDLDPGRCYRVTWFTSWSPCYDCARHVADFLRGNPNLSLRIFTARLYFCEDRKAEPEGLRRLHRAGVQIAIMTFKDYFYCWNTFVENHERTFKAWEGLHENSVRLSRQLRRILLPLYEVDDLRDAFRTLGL
Lysine-specific demethylase 5B (Homo sapiens), sequence (Q9UGL1 whole entry, looked up): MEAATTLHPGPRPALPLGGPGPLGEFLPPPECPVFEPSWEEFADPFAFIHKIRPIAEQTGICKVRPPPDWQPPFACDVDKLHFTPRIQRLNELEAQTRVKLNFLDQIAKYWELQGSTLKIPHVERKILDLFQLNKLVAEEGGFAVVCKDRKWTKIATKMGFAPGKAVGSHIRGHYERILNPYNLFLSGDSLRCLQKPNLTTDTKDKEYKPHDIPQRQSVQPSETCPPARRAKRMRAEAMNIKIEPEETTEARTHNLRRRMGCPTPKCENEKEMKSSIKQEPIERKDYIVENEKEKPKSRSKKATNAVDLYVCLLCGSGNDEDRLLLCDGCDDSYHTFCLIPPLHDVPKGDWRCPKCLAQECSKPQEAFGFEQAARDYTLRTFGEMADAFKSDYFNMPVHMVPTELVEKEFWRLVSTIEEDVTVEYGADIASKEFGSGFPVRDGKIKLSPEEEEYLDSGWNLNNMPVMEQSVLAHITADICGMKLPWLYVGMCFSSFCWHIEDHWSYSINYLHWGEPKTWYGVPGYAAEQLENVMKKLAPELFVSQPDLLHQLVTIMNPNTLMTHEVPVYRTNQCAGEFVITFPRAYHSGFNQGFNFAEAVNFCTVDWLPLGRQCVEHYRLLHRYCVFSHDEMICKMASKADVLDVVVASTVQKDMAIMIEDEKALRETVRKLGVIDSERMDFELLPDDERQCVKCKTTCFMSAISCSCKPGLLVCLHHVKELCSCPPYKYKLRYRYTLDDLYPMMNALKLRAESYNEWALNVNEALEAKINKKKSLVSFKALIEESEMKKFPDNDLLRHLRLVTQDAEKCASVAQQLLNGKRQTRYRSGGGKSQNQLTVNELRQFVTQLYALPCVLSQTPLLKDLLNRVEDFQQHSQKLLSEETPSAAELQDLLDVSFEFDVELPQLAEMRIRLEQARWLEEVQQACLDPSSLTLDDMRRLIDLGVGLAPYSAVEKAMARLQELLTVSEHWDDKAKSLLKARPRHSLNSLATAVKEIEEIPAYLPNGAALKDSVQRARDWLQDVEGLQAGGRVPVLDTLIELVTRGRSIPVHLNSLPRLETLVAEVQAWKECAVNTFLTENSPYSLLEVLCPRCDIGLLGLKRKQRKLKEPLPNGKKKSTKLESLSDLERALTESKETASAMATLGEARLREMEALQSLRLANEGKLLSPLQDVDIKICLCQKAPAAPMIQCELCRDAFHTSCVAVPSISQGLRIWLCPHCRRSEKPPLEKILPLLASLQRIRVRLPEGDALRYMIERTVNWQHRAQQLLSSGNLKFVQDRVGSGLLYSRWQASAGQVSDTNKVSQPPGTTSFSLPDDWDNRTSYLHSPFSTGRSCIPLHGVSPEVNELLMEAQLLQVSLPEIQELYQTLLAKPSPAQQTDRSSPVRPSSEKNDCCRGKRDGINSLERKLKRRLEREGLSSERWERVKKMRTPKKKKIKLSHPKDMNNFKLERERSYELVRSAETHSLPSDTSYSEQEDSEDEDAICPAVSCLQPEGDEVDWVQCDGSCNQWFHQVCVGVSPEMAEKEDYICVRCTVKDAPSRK
Calcium and integrin-binding protein 1 (Homo sapiens), sequence (Q99828 whole entry, looked up): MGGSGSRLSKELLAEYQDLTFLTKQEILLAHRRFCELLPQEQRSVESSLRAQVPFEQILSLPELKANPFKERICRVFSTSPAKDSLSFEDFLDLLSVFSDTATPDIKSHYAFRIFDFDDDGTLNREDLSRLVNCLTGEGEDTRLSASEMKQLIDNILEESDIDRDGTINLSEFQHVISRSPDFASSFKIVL

For `CC(C)(Sc1ccc(CCN(CCCCC2CCCCC2)C(=O)NC2CCCCC2)cc1)C(=O)O`, the Potency [1] was 3.98 µM (active), the Potency [2] was 3.16 µM (active) and the Potency [3] was “inactive”. The outcome [4] was “inactive”, the outcome [5] was “inactive” and the outcome [6] was “inactive”. For the same molecule, the Potency [7] was “inactive”, the outcome [8] was “inactive” and the Potency [9] was “inactive”. For the same molecule, the outcome [10] was “inactive”, the Potency [11] was 79.4 µM (active) and the outcome [12] was “inactive”.

With `CCc1cc(Nc2nccc(-c3c(-c4ccc(OC)c(C(=O)Nc5c(F)cccc5F)c4)nc4ccccn34)n2)c(OC)cc1N1CCC(N2CCN(S(C)(=O)=O)CC2)CC1` the Potency [1] was “inactive”.

For `COc1cc(Oc2ccnc3cc(OC)c(OC)cc23)ccc1NC(=O)NC(C)c1nccs1` (configuration not stated), the Potency [1] was “inactive” and the Potency [9] was “inactive”.

With `CC[C@H](Nc1ncnc2nc[nH]c12)c1nc2cccc(F)c2c(=O)n1-c1ccccc1` the Potency [1] was “inactive” and the Potency [9] was “inactive”.

In the case of `CNCc1ccc(-c2[nH]c3cc(F)cc4c3c2CCNC4=O)cc1`, the Potency [13] is reported as “inactive” and the Potency [1] is reported as “inactive”.

In the case of `CC(C)(N)C(=O)N[C@H](COCc1ccccc1)C(=O)N1CCC2(CC1)CN(S(C)(=O)=O)c1ccccc12`, the Potency [1] is reported as “inactive” and the Potency [9] is reported as “inactive”.

For `COc1cc2nccc(Oc3ccc(NC(=O)NC4CC4)c(Cl)c3)c2cc1C(N)=O`, the Potency [1] was “inactive”.

For `CC[C@@H](C)[C@H](NC(=O)[C@H](CC1CCCCC1)NC(=O)c1ccno1)C(=O)N1CCC2(CCc3ccccc32)CC1`, the Potency [1] was “inactive” and the Potency [9] was “inactive”.

In the case of `CCCc1nn(C)c2c(=O)[nH]c(-c3cc(S(=O)(=O)N4CCN(C)CC4)ccc3OCC)nc12`, the Potency [1] is reported as “inactive”, the Potency [7] is reported as “inactive” and the outcome [14] is reported as “inactive”. For the same molecule, the outcome [8] was “inactive”, the Potency [9] was “inactive” and the Potency [15] was “inactive”. The outcome [16] was “inactive”, the outcome [12] was “inactive” and the Potency [17] was “inactive”.

With `CCOc1cc(C(=O)Nc2ccc(Cl)c(-c3nc4ccccc4[nH]3)c2)cc(OCC)c1OCC` the Potency [1] was “inactive”.

With `O=C(c1cc(Cc2n[nH]c(=O)c3ccccc23)ccc1F)N1CCN(C(=O)C2CC2)CC1` the Potency [13] was “inactive” and the Potency [1] was “inactive”.

For `C[C@H](NC(=O)Cc1cc(F)cc(F)c1)C(=O)N[C@@H]1C(=O)N(C)c2ccccc2-c2ccccc21`, the Potency [1] was “inactive”.

With `COc1cccc2cc(-c3nc(C4CCC(C(=O)O)CC4)n4ncnc(N)c34)[nH]c12` (configuration not stated) the Potency [1] was “inactive”.

In the case of `OCCn1cc(-c2cnc3nnn(Cc4ccc5ncccc5c4)c3n2)cn1`, the Potency [1] is reported as “inactive” and the Potency [9] is reported as “inactive”.

In the case of `COc1cc2c(cc1OC)CN(CCc1ccc(NC(=O)c3cccc4c(=O)c5cccc(OC)c5[nH]c34)cc1)CC2`, the Potency [13] is reported as 39.8 µM (active), the Potency [1] is reported as “inactive” and the Potency [18] is reported as 55.5 µM (active). The Potency [19] was “inactive” and the Potency [9] was “inactive”.

In the case of `COc1c(Cl)cc2c([nH]c3cnccc32)c1NC(=O)c1cccnc1C`, the Potency [1] is reported as “inactive” and the Potency [9] is reported as 26.2 µM (active).
